# Data as given in PubChem BioAssay (NCI).
# This is part of a sample that, as a whole, favours compounds with a hit. Of some 83,000 tested, about 20% had one in any assay.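 A percent growth of 40 corresponds to 60% growth inhibition; 0 means no net growth; -100 means all cells died. Active threshold: below 10.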 Unmarked numbers belong to inactive results. Calls of active or inactive are those of the source.
# Experiments:
# Test in all cases: NCI-60 one-dose screen, 48 h (100 = growth as untreated, 0 = no growth, -100 = all killed)
# SR leukemia = conditions: 10 µM unless noted
# RPMI-8226 leukemia = conditions: 10 µM unless noted
# OVCAR-8 ovarian = conditions: 10 µM unless noted
# OVCAR-5 ovarian = conditions: 10 µM unless noted
# OVCAR-4 ovarian = conditions: 10 µM unless noted
# SK-OV-3 ovarian = conditions: 10 µM unless noted
# IGROV1 ovarian = conditions: 10 µM unless noted
# OVCAR-3 ovarian = conditions: 10 µM unless noted
# HS 578T breast = conditions: 10 µM
# NCI/ADR-RES ovarian = conditions: 10 µM unless noted
# T-47D breast = conditions: 10 µM unless noted
# BT-549 breast = conditions: 10 µM unless noted
# MDA-MB-435 melanoma = conditions: 10 µM unless noted
# SW-620 colon = conditions: 10 µM unless noted
# MCF7 breast = conditions: 10 µM unless noted
# HCT-116 colon = conditions: 10 µM unless noted
# HCC-2998 colon = conditions: 10 µM unless noted
# KM12 colon = conditions: 10 µM unless noted
Structure (SMILES),growth (SR leukemia),growth (RPMI-8226 leukemia),growth (OVCAR-8 ovarian),growth (OVCAR-5 ovarian),growth (OVCAR-4 ovarian),growth (SK-OV-3 ovarian),growth (IGROV1 ovarian),growth (OVCAR-3 ovarian),growth (HS 578T breast),growth (NCI/ADR-RES ovarian),growth (T-47D breast),growth (BT-549 breast),growth (MDA-MB-435 melanoma),growth (SW-620 colon),growth (MCF7 breast),growth (HCT-116 colon),growth (HCC-2998 colon),growth (KM12 colon)
CCOC(=O)C1=C(C)NC(SCc2nnc(-c3ccc(Cl)cc3)o2)=NC1c1ccc(Br)cc1 (stereo unspecified),38.8%,38.4%,72.7%,93.9%,69.6%,82%,65.5%,77.5%,87.1%,67.5%,48%,79.8%,65.1%,91%,44.8%,48.6%,91.2%,76%
COc1ccc2c(c1)CCCC21C(=O)Nc2c(Cl)cccc21 (stereo unspecified),29.6%,82.9%,84.6%,92.9%,96.1%,71.9%,88.5%,76.3%,85.8%,18.3%,87.6%,91%,-11.8% (active),42.8%,81.8%,49.5%,88.3%,61.3%
COc1cccc(/C=N/N=C(N)N)c1,93%,104%,100%,89.7%,91.5%,111%,107%,105%,113%,103%,97.5%,114%,114%,98%,100%,99.9%,107%,96.4%
Cc1ccc(NC(=O)c2nc(S(C)(=O)=O)oc2-c2ccc(F)cc2)cc1Nc1ccc2ncn(C)c(=O)c2c1,-12.5% (active),19.3%,30.6%,102%,104%,107%,61.4%,-58.5% (active),106%,96.2%,-9.98% (active),66.3%,69.4%,-6.67% (active),52.5%,-10.8% (active),99.7%,59.2%
CCN(C)CCCOc1ccc(/C(=C(\C)Cc2cccc(OC)c2)c2ccc(OC(C)=O)cc2)cc1,-8.45% (active),102%,105%,99.6%,103%,93.7%,102%,105%,94%,101%,75.6%,92.3%,97.1%,106%,51.4%,99.7%,101%,106%
N#Cc1nc(-c2cccc(Br)c2)cc(-c2ccc(Nc3nc(N4CCCCC4)nc(N4CCCCC4)n3)cc2)c1N,11.9%,-0.0335% (active),12.2%,9.23% (active),-53.8% (active),87.4%,-45.4% (active),-76.6% (active),6.14% (active),24.3%,-52.6% (active),-69.5% (active),-91.7% (active),-42.3% (active),6.98% (active),-60.4% (active),18.2%,-1.24% (active)
CNC(=O)c1cc(Oc2ccc(NC(=O)c3nc(S(C)(=O)=O)sc3-c3ccc(F)cc3)cc2)ccn1,88%,15.9%,102%,107%,91.7%,118%,100%,50%,101%,94.7%,26.3%,105%,98.2%,104%,29.5%,85.3%,80.2%,25.3%
COc1ccc(C(=O)c2cc(C)c(OC)c(C)c2)cc1OC(=O)CCl,2.99% (active),11.2%,6.89% (active),39.6%,47.4%,20.6%,25.7%,-15.5% (active),44.4%,7.11% (active),62.7%,15.2%,-23.5% (active),26.5%,19.2%,6.62% (active),27%,12.2%
NS(=O)(=O)c1ccc(N2N=C(c3cccs3)CC2c2ccccc2O)cc1 (stereo unspecified),1.1% (active),7.41% (active),9.96% (active),9.55% (active),60.8%,6.78% (active),12.7%,-20.6% (active),17.3%,27.3%,46.1%,-15.4% (active),-41.1% (active),19.3%,4.97% (active),3.06% (active),-8.11% (active),-15.8% (active)
COc1ccc2[nH]cc(C(c3ccc(Cl)cc3)N3CCCC3)c2c1 (stereo unspecified),59.9%,85.9%,94.8%,101%,104%,109%,83.2%,99.5%,86.3%,97.9%,74%,65.9%,105%,112%,89.3%,96.5%,97%,101%
O=C(Nc1ccc(Oc2ccc(Nc3nc4ccccc4s3)cc2)cc1)Nc1ccc(Cl)c(C(F)(F)F)c1,0.688% (active),-19.5% (active),6.28% (active),23.6%,17.7%,12.1%,17%,-3.18% (active),7.39% (active),5% (active),3.71% (active),-1.46% (active),0.432% (active),8.67% (active),4.73% (active),0.0223% (active),2.48% (active),0.448% (active)
COc1ccc(/C(=C\c2cc(OC)c(OC)c(OC)c2)C(=O)N2CCCNCC2)cc1,103%,107%,103%,111%,112%,103%,113%,116%,107%,112%,93.1%,114%,111%,108%,97.3%,104%,99.8%,110%
Cc1cc(O)c(C2=NN(c3ccc(S(N)(=O)=O)cc3)C(c3ccc(Cl)cc3)C2)c(C)c1Cl (stereo unspecified),-24.1% (active),-37.6% (active),5.73% (active),95.2%,58.9%,81.6%,20.6%,68.1%,71.2%,80.3%,46.9%,112%,38.6%,48.5%,13%,55.1%,66.5%,29.1%
COC(=O)C(C)NC1=C(Cl)C(=O)C(NC(C)C(=O)OC)=C(Cl)C1=O (stereo unspecified),92.9%,96.1%,94.2%,111%,78.6%,105%,120%,61.2%,113%,101%,96.6%,99.4%,75.7%,104%,82.2%,97.9%,106%,96.8%
O=C(Cn1nncc1CN1C(=O)CSC1=O)Nc1ccc(F)cc1,124%,104%,108%,107%,103%,90.8%,102%,107%,97.6%,97.6%,97.8%,98.8%,100%,98.8%,94.6%,101%,96.2%,106%
CC(CN1CCN(CCOCCO)CC1)CN1c2ccccc2Sc2ccc(Cl)cc21 (stereo unspecified),-2.53% (active),60%,97.2%,71.7%,75.7%,90.4%,60.1%,67%,60.6%,68.7%,62.7%,79.1%,22.4%,63.6%,55.6%,37.5%,39.5%,28%
COc1cc2c(cc1OCCCOc1cc3c(cc1OC)C(=O)N1CCC[C@H]1C=N3)C=CC(C)(C)O2,25.8%,48%,89.2%,115%,110%,112%,92.1%,109%,45.7%,109%,62.6%,-0.137% (active),101%,18.1%,39.3%,61%,100%,109%
